Results on four compounds are retold here after PubChem BioAssay (NCATS).

Inconclusive results are not listed. The source made the active and inactive calls. Unless noted, the call rests on the fitted dose curve; in most records, active means well fitted curve in the direction sought with a large enough effect; inconclusive means small, poorly fitted or top-dose-only effect, or another doubt; inactive means no such curve, though single readings can be large; an effect the other way counts as inactive or inconclusive.

The target of test [1] is Lysosomal acid glucosylceramidase (Homo sapiens) (UniProt P04062). Kind of test: Glucocerebrosidase-p2 (AID 348; in the data active means potency below about 10 µM; further: potency means the concentration at half of the fitted maximal effect). The settings on record: purified GBA, blue fluorogenic substrate, 40 min. The procedure, abridged: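 Normal human glucocerebrosidase (0.2 nM) with blue fluorogenic substrate (80 uM final) in citrate/phosphate pH 5.9 with 10mM sodium taurocholate, 0.01% tween-20; 40 min RT, NaOH/glycine stop; fluorescence Ex 365/Em 440; AC50 from a titration from 0.6 nM upwards.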

The nature of test [2]: AP1 Signaling Pathway (AID 357; active means well fitted curve in either direction with a large enough effect, not every such curve was filed as active;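 further: ME-180 reporter cells stimulated with EGF at its EC50 level; on the % scale 0 is the no-effect control and ±100 the full control effect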). Conditions: ME-180 AP-1-bla reporter, EGF-induced, beta-lactamase ratio, 5 h; at 7.69 µM (top of the series) unless noted. The method in brief:
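Titration-series screen for positive or negative modulators of EC50 EGF-induced signaling in ME-180 cells carrying an AP-1-driven beta-lactamase reporter. After 5 hours at 37 degrees Celsius, CCF4 460nm/530nm emission ratio gave %Activity; AC50 values derived.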

Test [3] concerns the target Cytochrome P450 1A2 (Homo sapiens) (UniProt P05177). Kind of test: p450-cyp1a2 (AID 410; calls by dose curve; further: potency means the concentration at half of the fitted maximal effect). The settings on record: recombinant CYP1A2, luciferin-ME demethylation, luminescence; series mostly up to 57 µM. The procedure, abridged: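 O-Demethylation of luciferin 6' methyl ether by human CYP1A2 is monitored as luciferase luminescence. Substrate sits at Km (100uM); enzyme is 20nM. Values are scaled to 57 uM furafylline as maximal inhibition.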

Test [4] is described as follows: NFAT Signaling Pathway (AID 444; active means well fitted curve in either direction with a large enough effect, not every such curve was filed as active;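 further: carbachol stimulus at about its EC50 of 1 µM final; on the % scale 0 is the no-effect control and ±100 the full control effect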). Conditions: Jurkat NFAT-bla M1, carbachol, beta-lactamase ratio, 5 h; at 7.69 µM (top of the series) unless noted. The method in brief: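 Read-out: CCF4 FRET ratio (460 nm/530 nm) after 1 h RT dye loading, used for %activity and AC50 from titration series. Cells: Jurkat NFAT-β-lactamase/M1 line, treated with compound plus 1 uM carbachol for 5 h, 37 °C.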

Test [5] can be described thus: Stat Signaling Pathway (AID 446; active means well fitted curve in either direction with a large enough effect, not every such curve was filed as active;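 further: ME-180 cervical cancer cells given 40 pM IL-6 alongside compound; SIE-controlled beta-lactamase reporter measured as 460/530 nm FRET emission ratio; on the % scale 0 is the no-effect control and ±100 the full control effect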). Conditions: ME-180 (cervical carcinoma) SIE beta-lactamase reporter, IL-6 stimulated, 5 h; at 7.69 µM (top of the series) unless noted. The procedure, abridged: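 Overnight-plated ME-180 cells bearing a STAT Inducible Element beta-lactamase reporter; 5 h co-exposure to compound and 40 pM IL-6; values normalized to 300 pM IL-6 and 125 nM JAK inhibitor controls.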

For test [6], the target named is Glucocorticoid receptor (Homo sapiens) (UniProt P04150). Description: GR-GFP Redistribution (AID 450;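 active means compounds whose dose series gives a full or clear partial fitted curve of increased nuclear translocation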; further: potency means the concentration at half of the fitted maximal effect). The settings on record: U2OS GR-GFP nuclear translocation, laser cytometry, 2 h.
For test [7] the target is unchanged. Kind of test: GR-EFC Redistribution (AID 451; calls by dose curve; further: potency means the concentration at half of the fitted maximal effect). Conditions: CHO-K1 GR-EFC translocation, beta-gal luminescence, 2 h. The method in brief:
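Translocation of GR-ED fusion to nuclear EA restores b-gal, read by luminescence after 1 h room-temperature detection. Engineered CHO-K1 biosensor cells, 1,000/well, exposed 2 h at 37 C to titrations up to 46 uM final.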

Test [8] addresses Mitogen-activated protein kinase 10 (Mus musculus) (UniProt Q61831). Description: JNK3 AlphaScreen Assay (AID 530; active means well fitted curve in either direction with a large enough effect, not every such curve was filed as active;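 further: kinase came from lysate of stimulated human HepG2 cells; signal reports phosphorylation of biotinylated GST-cJun 1-79 at Ser73 with 10 µM ATP; on the % scale 0 is the no-effect control and ±100 the full control effect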). The settings on record: JNK3 lysate, c-Jun phosphorylation; series mostly up to 57.1 µM. The method in brief: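 qHTS titrations with 15 min compound pre-incubation before adding ATP (10 uM final). Read-out: AlphaScreen of Ser73-phosphorylated biotin-GST-cJun using HepG2 lysate JNK3 activated by IL-1β and TNFα.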
(In general: Alpha assays give light when donor and acceptor beads are brought close together.)

Test [9] has as its target 3',5'-cyclic-AMP phosphodiesterase 4B (Homo sapiens) (UniProt Q07343). Kind of test: qHTS Assay for Inhibitors of PDE-IV (AID 607; active means well fitted activation curve with a large enough effect in the main read-out, with a control signal flat, not every such curve was filed as active; further: % of control where 0% means no effect). Conditions: HEK293 ACTOne CNG channel cells, membrane potential fluorescence; series mostly up to 22.9 µM. The procedure, abridged: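 Live HEK293 cells with a modified cyclic nucleotide-gated (CNG) channel report intracellular cAMP via membrane-potential dye fluorescence (ex 535/em 590 nm). Endogenous PDE-IV was targeted. Compounds were tested at up to 22.9 uM final; RO 20-1724 100 uM served as control.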

A short description of test [10]: qHTS Assay for Lipid Storage Modulators (AID 1519; calls by dose curve). Conditions: Drosophila S3 cells, BODIPY lipid droplet/cell ratio, laser cytometry, cells loaded with oleic acid; for activity change, negative = inhibition: at 57.5 µM (top of the series). The procedure, abridged: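 Cells seeded at 5,000 per well were treated with compounds over a concentration series and loaded with oleic acid (400 uM, as added). Lipid droplet fluorescence (488 nm excitation, 500-530 nm channel) was read by laser-scanning cytometry and normalized to 20 uM Triacsin C.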

Test [11] concerns the target Dual specificity protein kinase CLK4 (Homo sapiens) (UniProt Q9HAZ1). Kind of test: qHTS Assay for Inhibitors of CDC-like Kinase 4 (Kinase-Glo Assay) (AID 1770). Further: on the % scale 0 is the no-effect control and ±100 the full control effect; nearly all actives have a fitted effect of over 65% in size. Conditions: recombinant Clk4, Kinase-Glo ATP depletion luminescence; series mostly up to 66.7 µM. The procedure, abridged:
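Inhibition was judged from remaining ATP, measured by Ultra-Glo luciferase bioluminescence after Clk4 (25 nM) had acted on RS peptide at 1 uM ATP for 4.5 hours, room temperature.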
On the technique in general: qHTS replaces the single test concentration by a dilution series.

The target is the same in test [12]. Description: qHTS Assay for Inhibitors of CDC-like Kinase 4 (ADP-Glo Assay) (AID 1771). Further: on the % scale 0 is the no-effect control and ±100 the full control effect; nearly all actives have a fitted effect of over 70% in size. Conditions: recombinant CLK4, ADP-Glo luminescence; series mostly up to 80 µM. The method in brief: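 Compounds are pin-transferred onto substrate mix (100 uM RS peptide, 1 uM ATP), then 25 nM Clk4 is added. After 1 hr at room temperature, ADP-Glo reagent runs 45 min, detection reagent 30 min, then luminescence is read.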

For test [13] the target is unchanged. Description: qHTS Assay for Inhibitors of CDC-like Kinase 4 (ADP-FP Assay) (AID 1795).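 Further: recombinant human CLK4 phosphorylating RS repeat peptide at 1 µM ATP; on the % scale 0 is the no-effect control and ±100 the full control effect; nearly all actives have a fitted effect of over 60% in size.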 Conditions: Transcreener ADP fluorescence polarization; series mostly up to 50 µM. The method in brief: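 Inhibition of ADP formation by 6.25 nM Clk4 is measured using 1 uM ATP and 100 uM RS repeat peptide over one hour. Produced ADP displaces a fluorescent tracer from antibody, lowering polarization.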

Test [14] concerns the target Ubiquitin carboxyl-terminal hydrolase 1 (Homo sapiens) (UniProt O94782). Kind of test: Inhibitors of USP1/UAF1: Pilot qHTS (AID 504865).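 Further: rhodamine fluorescence freed from ubiquitin-rhodamine substrate followed over time; top concentration of the series differs between compounds; on the % scale 0 is the no-effect control and ±100 the full control effect; nearly all actives have a fitted effect of over 35% in size.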 The settings on record: purified USP1/UAF1, Ub-rhodamine cleavage fluorescence; series mostly up to 54.9 µM. The procedure, abridged: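 Kinetic fluorescence assay: 1nM USP1/UAF1, 15 min compound preincubation, then 150nM Ub-Rho; 480/540 nm.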

Test [15] deals with Cytochrome P450 3A4 (Homo sapiens) (UniProt P08684). Kind of test: qHTS Assay for Inhibitors and Substrates of Cytochrome P450 3A4 (AID 884). Further: potency means the concentration at half of the fitted maximal effect; nearly all actives have a fitted effect of over 50% in size. Conditions: recombinant CYP3A4, Luciferin-PPXE luminescence; series mostly up to 57.1 µM. The procedure, abridged:
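Luminescent readout of luciferin produced by CYP3A4 (20 nM) dealkylation of Luciferin-PPXE, 25 uM (its KM). NADPH-driven reaction ran 60 min at RT after 10 min compound preincubation; data scaled to 57 uM ketoconazole as 100% inhibition.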

Test [16] shares this target. Description: qHTS Assay for Activators of Cytochrome P450 3A4 (AID 885). Further: nearly all actives have a fitted effect of over 65% in size. The settings on record: recombinant CYP3A4, Luciferin-PPXE luminescence, 60 min; series mostly up to 57.1 µM. The procedure, abridged:
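Using 20nM recombinant human CYP3A4 in potassium phosphate (200mM), substrate Luciferin-PPXE at 25uM, luminescent luciferin detection followed a 60-min RT NADPH reaction; data scaled to 57 uM ketoconazole.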

The nature of test [17]: Confirmation and Secondary Assay for Modulators of Hemoglobin Beta Chain Splicing at IVS2 654 locus (AID 910).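 Further: HeLa cells stably carrying EGFP split by mutant beta-globin IVS2-654 intron; per-well total GFP intensity by laser scanning cytometry after 2-day treatment; % of control where 0% means no effect.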 Conditions: HeLa EGFP-654 splicing reporter, GFP fluorescence, 48 h; series mostly up to 38.3 µM. The method in brief: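 Readout: per-well total peak green fluorescence (488 nm ex, 500–520 nm em) from objects 5–250 µm, reflecting correct splicing of an EGFP-654 reporter. Compounds were applied for 2 days at 37 °C to overnight-plated HeLa EGFP-654 cells; controls were DMSO and 500 nM IVS2-654 PNA.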

A short description of test [18]: Confirmation and Secondary Assay for Modulators of Hemoglobin Beta Chain Splicing at IVS2 705 locus (AID 930).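 Further: HeLa cells stably expressing the EGFP-705 splicing reporter; % of control where 0% means no effect.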 The settings on record: HeLa EGFP-705 splicing reporter, GFP fluorescence, 48 h; series mostly up to 38.3 µM. The procedure, abridged: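 Assay measures total GFP intensity per well in HeLa EGFP-705 cells after 2 days with compound; mis-splicing normally truncates EGFP, so fluorescence indicates corrected splicing.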

[19] abbreviates: measured here: cell count channel max response.
Setting [20] is: measured here: lipid channel max response.

Chain of Dual specificity protein kinase CLK4 (Homo sapiens) (Q9HAZ1 whole entry, looked up): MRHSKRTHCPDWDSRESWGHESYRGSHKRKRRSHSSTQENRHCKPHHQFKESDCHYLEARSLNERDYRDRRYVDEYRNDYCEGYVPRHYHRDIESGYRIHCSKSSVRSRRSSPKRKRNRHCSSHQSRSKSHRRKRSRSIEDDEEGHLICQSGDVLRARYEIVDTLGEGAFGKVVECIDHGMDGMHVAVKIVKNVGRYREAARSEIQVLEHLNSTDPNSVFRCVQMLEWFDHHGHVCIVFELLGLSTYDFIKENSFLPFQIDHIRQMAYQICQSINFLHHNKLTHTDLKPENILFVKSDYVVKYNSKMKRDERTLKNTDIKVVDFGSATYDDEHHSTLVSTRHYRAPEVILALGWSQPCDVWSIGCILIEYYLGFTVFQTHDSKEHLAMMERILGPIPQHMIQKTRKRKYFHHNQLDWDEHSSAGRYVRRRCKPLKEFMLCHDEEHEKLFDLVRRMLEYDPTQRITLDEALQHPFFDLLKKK
Chain of Glucocorticoid receptor (Homo sapiens) (P04150 whole entry, looked up): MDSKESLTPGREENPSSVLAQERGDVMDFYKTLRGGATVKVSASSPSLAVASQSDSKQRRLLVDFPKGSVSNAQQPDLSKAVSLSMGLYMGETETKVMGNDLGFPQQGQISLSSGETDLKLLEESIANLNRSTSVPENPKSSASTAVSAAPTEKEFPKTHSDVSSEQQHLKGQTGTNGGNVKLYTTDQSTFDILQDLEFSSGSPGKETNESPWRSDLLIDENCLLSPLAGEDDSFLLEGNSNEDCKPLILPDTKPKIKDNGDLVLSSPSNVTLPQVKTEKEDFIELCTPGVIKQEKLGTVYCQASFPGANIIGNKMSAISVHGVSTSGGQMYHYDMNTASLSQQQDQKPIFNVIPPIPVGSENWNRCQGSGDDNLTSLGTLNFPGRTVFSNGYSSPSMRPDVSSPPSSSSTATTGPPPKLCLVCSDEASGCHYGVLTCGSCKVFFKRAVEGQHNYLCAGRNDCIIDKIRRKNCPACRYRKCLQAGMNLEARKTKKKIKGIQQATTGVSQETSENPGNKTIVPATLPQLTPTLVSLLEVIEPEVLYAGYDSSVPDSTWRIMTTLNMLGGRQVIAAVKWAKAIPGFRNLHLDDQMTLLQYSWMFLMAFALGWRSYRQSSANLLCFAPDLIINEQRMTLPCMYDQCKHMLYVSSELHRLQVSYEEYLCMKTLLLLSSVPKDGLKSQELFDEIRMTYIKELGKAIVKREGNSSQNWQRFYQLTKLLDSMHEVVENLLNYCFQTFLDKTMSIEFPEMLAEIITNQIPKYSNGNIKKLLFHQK
Chain of Ubiquitin carboxyl-terminal hydrolase 1 (Homo sapiens) (O94782 whole entry, looked up): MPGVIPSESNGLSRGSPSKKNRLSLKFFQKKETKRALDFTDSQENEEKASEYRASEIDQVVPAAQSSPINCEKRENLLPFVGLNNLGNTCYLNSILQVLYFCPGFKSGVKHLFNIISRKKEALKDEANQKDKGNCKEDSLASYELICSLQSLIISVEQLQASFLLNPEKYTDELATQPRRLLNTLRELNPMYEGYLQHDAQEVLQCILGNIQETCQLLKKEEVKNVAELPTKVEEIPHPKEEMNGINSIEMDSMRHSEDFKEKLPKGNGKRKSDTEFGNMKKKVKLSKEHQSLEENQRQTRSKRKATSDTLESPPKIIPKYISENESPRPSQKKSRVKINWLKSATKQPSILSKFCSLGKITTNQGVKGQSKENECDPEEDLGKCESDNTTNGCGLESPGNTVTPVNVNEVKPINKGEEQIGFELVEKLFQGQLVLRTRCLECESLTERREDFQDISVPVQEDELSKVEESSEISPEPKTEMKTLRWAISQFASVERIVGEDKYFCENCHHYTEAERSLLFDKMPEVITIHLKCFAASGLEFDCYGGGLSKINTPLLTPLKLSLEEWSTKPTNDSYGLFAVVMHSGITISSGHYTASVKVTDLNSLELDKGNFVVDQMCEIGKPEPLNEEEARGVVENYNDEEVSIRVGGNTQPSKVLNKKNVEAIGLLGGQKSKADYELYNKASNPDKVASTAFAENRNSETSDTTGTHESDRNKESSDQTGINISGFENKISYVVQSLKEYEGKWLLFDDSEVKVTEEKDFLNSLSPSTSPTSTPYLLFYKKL
Chain of Lysosomal acid glucosylceramidase (Homo sapiens) (P04062 whole entry, looked up): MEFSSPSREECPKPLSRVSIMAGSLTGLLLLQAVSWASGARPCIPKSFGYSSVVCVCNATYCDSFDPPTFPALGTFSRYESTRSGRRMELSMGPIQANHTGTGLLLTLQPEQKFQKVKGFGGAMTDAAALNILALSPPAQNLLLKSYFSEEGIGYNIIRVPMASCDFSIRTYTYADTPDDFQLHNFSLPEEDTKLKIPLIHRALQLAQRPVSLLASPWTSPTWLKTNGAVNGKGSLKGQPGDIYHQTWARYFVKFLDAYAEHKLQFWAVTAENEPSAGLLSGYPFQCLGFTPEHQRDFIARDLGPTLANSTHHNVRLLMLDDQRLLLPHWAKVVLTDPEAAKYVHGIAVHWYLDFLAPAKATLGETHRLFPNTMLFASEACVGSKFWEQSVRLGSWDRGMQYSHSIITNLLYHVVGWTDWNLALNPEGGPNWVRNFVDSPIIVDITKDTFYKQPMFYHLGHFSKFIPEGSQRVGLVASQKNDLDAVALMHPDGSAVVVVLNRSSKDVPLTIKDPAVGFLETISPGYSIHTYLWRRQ
Chain of Cytochrome P450 3A4 (Homo sapiens) (P08684 whole entry, looked up): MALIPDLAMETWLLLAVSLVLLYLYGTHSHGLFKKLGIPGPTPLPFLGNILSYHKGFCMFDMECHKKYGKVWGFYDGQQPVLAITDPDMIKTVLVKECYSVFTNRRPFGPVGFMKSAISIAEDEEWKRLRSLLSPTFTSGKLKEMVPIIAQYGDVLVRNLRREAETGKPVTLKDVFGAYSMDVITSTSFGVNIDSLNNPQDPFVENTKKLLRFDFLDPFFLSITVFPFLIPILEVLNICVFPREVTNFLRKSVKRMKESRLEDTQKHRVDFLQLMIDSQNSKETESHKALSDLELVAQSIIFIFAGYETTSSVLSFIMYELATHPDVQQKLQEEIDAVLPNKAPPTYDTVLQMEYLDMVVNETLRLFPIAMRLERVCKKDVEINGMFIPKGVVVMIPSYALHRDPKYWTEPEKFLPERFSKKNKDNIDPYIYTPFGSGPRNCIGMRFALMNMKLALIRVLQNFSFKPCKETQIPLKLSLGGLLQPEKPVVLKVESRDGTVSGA
Chain of Cytochrome P450 1A2 (Homo sapiens) (P05177 whole entry, looked up): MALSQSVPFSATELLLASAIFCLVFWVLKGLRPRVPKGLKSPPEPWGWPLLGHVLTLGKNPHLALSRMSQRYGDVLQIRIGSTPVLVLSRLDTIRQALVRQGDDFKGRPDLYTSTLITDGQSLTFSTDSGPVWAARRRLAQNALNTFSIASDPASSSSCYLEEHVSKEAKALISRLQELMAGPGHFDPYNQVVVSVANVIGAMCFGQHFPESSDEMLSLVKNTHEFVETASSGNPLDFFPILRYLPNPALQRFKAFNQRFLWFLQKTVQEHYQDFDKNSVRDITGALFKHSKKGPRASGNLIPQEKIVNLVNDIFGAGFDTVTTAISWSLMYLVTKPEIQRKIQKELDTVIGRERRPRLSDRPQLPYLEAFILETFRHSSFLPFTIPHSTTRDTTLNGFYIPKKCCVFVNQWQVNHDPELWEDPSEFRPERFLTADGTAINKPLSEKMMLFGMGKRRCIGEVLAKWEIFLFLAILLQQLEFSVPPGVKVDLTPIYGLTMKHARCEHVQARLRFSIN
Chain of 3',5'-cyclic-AMP phosphodiesterase 4B (Homo sapiens) (Q07343 whole entry, looked up): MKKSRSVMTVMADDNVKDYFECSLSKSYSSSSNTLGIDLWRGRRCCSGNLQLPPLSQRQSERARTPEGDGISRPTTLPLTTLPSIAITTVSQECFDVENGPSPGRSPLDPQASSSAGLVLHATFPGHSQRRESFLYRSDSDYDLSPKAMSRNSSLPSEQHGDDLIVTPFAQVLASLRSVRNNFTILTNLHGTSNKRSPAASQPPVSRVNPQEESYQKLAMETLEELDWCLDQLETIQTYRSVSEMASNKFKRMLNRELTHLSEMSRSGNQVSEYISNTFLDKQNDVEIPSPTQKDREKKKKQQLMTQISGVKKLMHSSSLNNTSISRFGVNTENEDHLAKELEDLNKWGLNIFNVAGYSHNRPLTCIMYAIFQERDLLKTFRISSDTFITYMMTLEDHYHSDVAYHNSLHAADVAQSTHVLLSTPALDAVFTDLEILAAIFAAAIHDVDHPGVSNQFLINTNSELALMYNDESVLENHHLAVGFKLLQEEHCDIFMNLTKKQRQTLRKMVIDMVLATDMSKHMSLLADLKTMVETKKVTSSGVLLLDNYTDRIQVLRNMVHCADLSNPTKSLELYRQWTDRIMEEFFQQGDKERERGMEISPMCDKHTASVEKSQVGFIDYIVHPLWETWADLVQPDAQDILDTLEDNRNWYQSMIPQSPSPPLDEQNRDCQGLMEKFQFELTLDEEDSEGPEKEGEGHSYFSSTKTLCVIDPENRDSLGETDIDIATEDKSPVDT

As to `COc1ccc(-c2nc3cnc(N4CCN(C)CC4)nc3n(C3CC3)c2=O)cc1`, the Potency in test [1] is > 11.4 µM (inactive); in [3] it was 20 µM (active); in test [6], > 9.22 µM (inactive); in test [7], > 46 µM (inactive). Further, the figures for the activity change, negative = inhibition in test [2], in [4] and in [10] were -5.97% (inactive), -2.54% (inactive) and 2.69% (inactive), respectively. The activity, negative = inhibition in [5] is -7.93% (inactive). Besides, the Potency entry in [8], in test [9], in test [11], in test [12], in [13] and in [14] was “inactive” throughout. In addition, the values for the max response in test [10] (setting [19]) and in test [10] (setting [20]) were 2.3% and 3.44%, respectively.

Take `COc1ccc(-c2cc(=O)c3c(OC)c(OC)c(OC)c(OC)c3o2)cc1OC`: in test [15], the Potency was 25.1 µM (active). Further, the Potency result in test [16], in test [17] and in test [14] was “inactive” in each case. In addition, the call in test [18] was inactive. In addition, the activity change, negative = inhibition in test [10] is -10.1% (inactive). Besides, the max response in test [10] (setting [19]) is -11.8%; in [10] (setting [20]) it was -19.5%.

As for `Nc1ncnc2c1ncn2[C@@H]1O[C@H](COP(=O)(O)OP(=O)(O)OP(=O)(O)OP(=O)(O)OC[C@@H]2O[C@H](n3cnc4c(N)ncnc43)[C@@H](O)[C@@H]2O)[C@H](O)[C@H]1O`, in test [10], the activity change, negative = inhibition was 1.69% (inactive). Further, the max response came to 17% in test [10] (setting [19]) and 19.7% in [10] (setting [20]).

Turning to `COc1ccc(-c2nc3cnc(N4CCN(C)CC4)nc3n(C)c2=O)cc1`, the Potency in test [1] was > 11.4 µM (inactive); in test [3] it was 25.1 µM (active); in test [6] it was > 9.22 µM (inactive); in [7], > 46 µM (inactive). The activity change, negative = inhibition in test [2] was 14.5% (inactive); in [4], 27.7% (inactive); in [10] it was 1.83% (inactive). Further, the activity, negative = inhibition in test [5] was 26.5% (inactive). Moreover, the Potency entry in [8], in [11], in test [12], in test [13] and in [14] was “inactive” throughout. Besides, the max response in test [10] (setting [19]) was 6.37%; in test [10] (setting [20]), 3.68%.
